{"source": "PubChem BioAssay AID686979", "about": "(National Center for Advancing Translational Sciences (NCATS), 2013)", "note": "Among all 420,000 compounds or so, about 50,000 (12%) were called active. Another 26% or so got no clear call; they are omitted. Calls follow the shape of the dose curve; as a rule, active = well fitted inhibition curve with a large enough effect; inconclusive = small, poorly fitted or top-dose-only effect; inactive = flat fitted curve, though single readings scatter. This excerpt belongs to a sample that is enriched for actives."}
{"test": "qHTS for Inhibitors of human tyrosyl-DNA phosphodiesterase 1 (TDP1): qHTS in cells in presence of CPT; also: nearly all actives have a fitted effect of over 55% in size; also: potency is read from the fitted curve at half-maximal effect; as to activity change, negative = growth inhibition: % is scaled to controls: 0 for no effect and ±100 for the full control effect", "settings": "chicken DT40 Tdp1-/-;hTDP1 cells + 20 nM CPT, ATP luminescence, 48 h; series mostly up to 46.2 µM; activity change, negative = growth inhibition: at the top concentration", "method_in_brief": "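Chicken DT40 Tdp1-/- cells complemented with human TDP1, 400 cells/well, exposed to compounds plus 20 nM camptothecin for at least 48 h at 37 C; viability read as ATP content by CellTiter-Glo luminescence.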"}
{"compound": "CC1(C)CC(=O)C=C(c2cccc3c2Oc2ccccc2S3)C1", "activity change, negative = growth inhibition": "2.73% (inactive)"}
{"compound": "Nc1cc(C(=O)N2CCN(c3ccccc3Cl)CC2)ccc1N1CC2CC(C1)c1cccc(=O)n1C2", "note": "(stereo not given)", "activity change, negative = growth inhibition": "-25.3% (inactive)"}
{"compound": "COc1ccc(CCNC(=O)COC(=O)C2CC2C)cc1", "note": "(stereo not given)", "activity change, negative = growth inhibition": "-15.7% (inactive)"}
{"compound": "COc1ccccc1CNCc1cccs1", "activity change, negative = growth inhibition": "-5.33% (inactive)"}
{"compound": "CCc1ccc(OC(C)C(=O)Nc2ccc(S(=O)(=O)Nc3cc(C)on3)cc2)cc1", "note": "(stereo not given)", "activity change, negative = growth inhibition": "7.74% (inactive)"}
{"compound": "CC(C)N(C)C(=O)CCc1nnc(CCc2c[nH]c3ccccc23)o1", "activity change, negative = growth inhibition": "-6.4% (inactive)"}
{"compound": "COc1ccc(CCNc2cc(N3CCN(C(=O)c4ccccc4OC)CC3)ccc2[N+](=O)[O-])cc1OC", "Potency": "5.8 µM (active)"}
{"compound": "O=C(Nc1ccc2oc(-c3ccc(O)c(Br)c3)nc2c1)c1cc2ccccc2o1", "activity change, negative = growth inhibition": "-2.63% (inactive)"}
{"compound": "O=C(O)c1ccc(/C=N/NC(=O)c2ccc(Br)cc2)cc1", "activity change, negative = growth inhibition": "0.528% (inactive)"}
{"compound": "CN(C)C(CNC(=O)c1cccc(S(=O)(=O)Nc2ccc(Br)cc2)c1)c1ccco1", "note": "(stereo not given)", "activity change, negative = growth inhibition": "4.66% (inactive)"}
{"compound": "COc1ccccc1-c1nc(N2CCN(C)CC2)c2ccccc2n1", "activity change, negative = growth inhibition": "7.98% (inactive)"}
{"compound": "Cc1cccn2c(=O)c3cc(C(=O)NCCN4CCOCC4)c(=N)n(Cc4cccnc4)c3nc12", "Potency": "13 µM (active)"}
{"compound": "Cc1ccc(NC(=O)NCC(c2cccnc2)N2CCOCC2)cc1", "note": "(stereo not given)", "activity change, negative = growth inhibition": "-6.59% (inactive)"}
{"compound": "CC1=C(C)CC(C(=O)NNC(=O)c2ccccc2O)C(C(=O)O)C1", "note": "(stereo not given)", "Potency": "18.4 µM (active)"}
{"compound": "COc1ccc(CCC(C)N2CCc3ccccc3C2)cc1", "note": "(stereo not given)", "activity change, negative = growth inhibition": "-12.5% (inactive)"}
{"compound": "CCOC(=O)N1CCN(C(=O)c2ccc(S(=O)(=O)Nc3cccc(C(F)(F)F)c3)cc2)CC1", "Potency": "16.4 µM (active)"}
{"compound": "O=C(O)CN1CCN(C(c2ccccc2)c2ccccc2)CC1", "activity change, negative = growth inhibition": "-0.379% (inactive)"}
{"compound": "O=C(CSc1n[nH]c(=O)n1-c1ccccc1)Nc1ccccc1C(F)(F)F", "activity change, negative = growth inhibition": "-0.565% (inactive)"}
{"compound": "Cc1cc(C(C)(C)C)cc(C)c1N", "activity change, negative = growth inhibition": "-4.73% (inactive)"}
{"compound": "O=C(CCNC(=O)c1ccccc1Cl)NCc1ccco1", "activity change, negative = growth inhibition": "-9.02% (inactive)"}
{"compound": "COC(=O)c1ccc(CNC(=O)c2ccc(S(=O)(=O)N3CCCCCC3)cc2)cc1", "activity change, negative = growth inhibition": "-1.03% (inactive)"}
{"compound": "COc1ccccc1NC(=O)c1ccc(N2CC3CC(C2)c2cccc(=O)n2C3)c(NC(=O)c2cccnc2)c1", "note": "(stereo not given)", "activity change, negative = growth inhibition": "-14.7% (inactive)"}
{"compound": "O=C(Oc1c(-c2ccco2)oc2ccccc2c1=O)c1cccnc1", "Potency": "16.4 µM (active)"}
{"compound": "Cc1ccc(Cc2c(-c3ccccc3)nc3ccc(Cl)cn23)cc1", "activity change, negative = growth inhibition": "-24.5% (inactive)"}
{"compound": "Cn1c2ccccc2c(=O)c2c(=O)n(Cc3ccco3)c(COc3ccccc3)nc21", "Potency": "18.4 µM (active)"}
{"compound": "O=C(N/N=C/c1cccc(O)c1)c1cc2c(ccc3ccccc32)o1", "activity change, negative = growth inhibition": "-24.9% (inactive)"}
{"compound": "SCc1nc2ccc(Cl)cc2[nH]1", "Potency": "5.62 µM (active)"}
{"compound": "CN(CCO)C(=O)c1nc[nH]c1C(=O)N(C)Cc1ccccc1", "activity change, negative = growth inhibition": "-26.5% (inactive)"}
{"compound": "CN(CC(=O)NNC(=O)CNC(=O)c1ccccc1Cl)S(=O)(=O)c1ccc(Cl)cc1", "activity change, negative = growth inhibition": "-22% (inactive)"}
{"compound": "Cc1ccc(S(=O)(=O)N2C[C@@H]3CCCC[C@@H]3[C@@H](C)[C@H]2c2cn(Cc3ccccc3)c3ccc(F)cc23)cc1", "Potency": "6.51 µM (active)"}
{"compound": "S=c1[nH]nc(-c2ccncc2)n1/N=C/c1ccccc1Cl", "activity change, negative = growth inhibition": "2% (inactive)"}
{"compound": "CCOCCCNCc1ccc(OCc2ccc(F)cc2)c(OC)c1", "activity change, negative = growth inhibition": "-17.6% (inactive)"}
{"compound": "O=C(Nc1ccccc1)c1ccccc1Br", "activity change, negative = growth inhibition": "2.75% (inactive)"}
{"compound": "COc1ccc(CNCCCNCc2ccc(OC)c(OC)c2)cc1OC", "Potency": "inactive"}
{"compound": "CCNC(=O)CCc1nc(-c2ccc(C)cc2)no1", "activity change, negative = growth inhibition": "2.65% (inactive)"}
{"compound": "COc1cc(C(=O)NNC(=O)CN2C(=O)NC3(CCCC3)C2=O)cc(OC)c1OC", "activity change, negative = growth inhibition": "15.5% (inactive)"}
{"compound": "CCOCCOC(=O)C1=C(C)N(C)C(=O)NC1c1ccccc1F", "note": "(stereo not given)", "activity change, negative = growth inhibition": "-20.7% (inactive)"}
{"compound": "Cc1nccn1CCCNC(=O)CC1C(=O)NCCN1Cc1ccc(Cl)c(F)c1", "note": "(stereo not given)", "Potency": "inactive"}
{"compound": "CCCNC(=O)C1(C)CCN(C(=O)c2ccccc2OC(F)(F)F)C1", "note": "(stereo not given)", "activity change, negative = growth inhibition": "-16.5% (inactive)"}
{"compound": "Cc1ccc(/C=N/NC(=S)NC2CCCCC2)o1", "Potency": "14.6 µM (active)"}
{"compound": "COc1ccccc1/C=C/CN1CCC(CO)(Cc2ccccc2)CC1", "activity change, negative = growth inhibition": "-38.5% (inactive)"}
{"compound": "Cc1nc2ccc(C(=O)N(C)CC3CCCN(CCc4ccc(Cl)cc4)C3)cc2[nH]1", "note": "(stereo not given)", "activity change, negative = growth inhibition": "-12.6% (inactive)"}
{"compound": "CC(C)c1ccc(S(=O)(=O)N2CCN(C(=O)c3ccc(N4CCCC4)c([N+](=O)[O-])c3)CC2)cc1", "Potency": "16.4 µM (active)"}
{"compound": "O=C(NCCCc1ccccc1)c1cc(COc2c(F)cccc2F)on1", "activity change, negative = growth inhibition": "-17.7% (inactive)"}
{"compound": "CC(C)(C)NC(=O)CSc1nc(-c2ccc(F)cc2)cc(C(F)(F)F)n1", "Potency": "20.6 µM (active)"}
{"compound": "Cc1oc2c(C)c3oc(=O)c(CC(=O)N[C@@H](CC(C)C)C(=O)N[C@@H](Cc4ccccc4)C(=O)O)c(C)c3cc2c1C", "activity change, negative = growth inhibition": "0.481% (inactive)"}
{"compound": "O=C(Oc1ccc(C(=S)N2CCOCC2)cc1)c1ccc(F)cc1", "activity change, negative = growth inhibition": "-2.14% (inactive)"}
{"compound": "COc1ccc(S(=O)(=O)N2CCOC2CNC(=O)C(=O)NCc2ccc(F)cc2)cc1", "note": "(stereo not given)", "activity change, negative = growth inhibition": "0.226% (inactive)"}
{"compound": "O=C1NCC(c2ccccc2)(c2ccccc2)C(=O)N1", "activity change, negative = growth inhibition": "8.39% (inactive)"}
{"compound": "CCOC(=O)C(C)N(c1ccccc1Cl)S(C)(=O)=O", "note": "(stereo not given)", "activity change, negative = growth inhibition": "-0.811% (inactive)"}
{"compound": "CCCC(=O)OCC(=O)Nc1cc(Cl)ccc1[N+](=O)[O-]", "activity change, negative = growth inhibition": "6.39% (inactive)"}
{"compound": "CCOC(=O)c1sc(NC(=O)C2CSC3(C)CCC(=O)N23)nc1C", "note": "(stereo not given)", "activity change, negative = growth inhibition": "6.57% (inactive)"}
{"compound": "Cc1ccccc1C(=O)NCC(c1ccco1)N1CCc2ccccc21", "note": "(stereo not given)", "activity change, negative = growth inhibition": "0.122% (inactive)"}
{"compound": "COc1cc(C(=O)NCCS(=O)(=O)N2CCN(c3ccccc3)CC2)cc(OC)c1OC", "Potency": "20.6 µM (active)"}
{"compound": "Cc1ccc(S(=O)(=O)N2CCC(C(=O)N3CCCCCCC3)CC2)cc1", "Potency": "20.6 µM (active)"}
{"compound": "CCCCn1c(N)c(N(CC(C)C)C(=O)c2cccc(S(=O)(=O)N3CCN(C(C)=O)CC3)c2)c(=O)[nH]c1=O", "activity change, negative = growth inhibition": "4.86% (inactive)"}
{"compound": "Cc1nnc(SCC2=C(C(=O)O)N3C(=O)C(NC(=O)Cn4nc(C)c(Cl)c4C)C3SC2)s1", "note": "(stereo not given)", "activity change, negative = growth inhibition": "-15.2% (inactive)"}
{"compound": "CC(=O)Nc1cccc(-c2nc3ccccc3s2)c1C", "activity change, negative = growth inhibition": "1.91% (inactive)"}
{"compound": "CS/C(=C\\[N+](=O)[O-])Nc1ccc(C)cc1", "activity change, negative = growth inhibition": "2.33% (inactive)"}
{"compound": "COc1ccccc1-c1ccnc(-n2ncc(C(=O)NCCCN3CCOCC3)c2C)n1", "activity change, negative = growth inhibition": "7.6% [at 9.04 µM] (inactive)"}
